Measurements reported in PubChem BioAssay (NCATS).
Records with an inconclusive call do not appear. The source made the active and inactive calls. Unless noted, the call rests on the fitted dose curve; in most records, active means well fitted curve in the direction sought with a large enough effect; inconclusive means small, poorly fitted or top-dose-only effect, or another doubt; inactive means no such curve, though single readings can be large; an effect the other way counts as inactive or inconclusive.

Key:
[1] = target: Lysosomal acid glucosylceramidase (Homo sapiens) (UniProt P04062); assay: Glucocerebrosidase-p2 (AID 348; in the data active means potency below about 10 µM; further: potency means the concentration at half of the fitted maximal effect); settings: purified GBA, blue fluorogenic substrate, 40 min
Lysosomal acid glucosylceramidase (Homo sapiens), sequence (P04062 whole entry, looked up): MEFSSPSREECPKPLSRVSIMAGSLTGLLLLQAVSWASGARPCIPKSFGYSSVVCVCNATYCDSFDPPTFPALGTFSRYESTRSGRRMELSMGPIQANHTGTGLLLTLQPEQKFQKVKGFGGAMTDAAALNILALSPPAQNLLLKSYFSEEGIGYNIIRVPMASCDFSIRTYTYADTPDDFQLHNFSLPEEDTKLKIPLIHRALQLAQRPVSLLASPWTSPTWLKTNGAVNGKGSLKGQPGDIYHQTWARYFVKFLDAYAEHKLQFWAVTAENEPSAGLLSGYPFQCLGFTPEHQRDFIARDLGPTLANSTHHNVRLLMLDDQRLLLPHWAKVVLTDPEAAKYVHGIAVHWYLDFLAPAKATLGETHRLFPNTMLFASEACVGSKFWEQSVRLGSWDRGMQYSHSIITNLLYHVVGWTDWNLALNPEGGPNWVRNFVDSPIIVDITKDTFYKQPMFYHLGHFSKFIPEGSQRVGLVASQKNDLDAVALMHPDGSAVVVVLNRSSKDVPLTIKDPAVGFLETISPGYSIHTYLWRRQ
In short: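 Compounds titrated from 0.6 nM upwards against 0.2 nM enzyme in pH 5.9 citric acid/KH2PO4, taurocholate, tween-20; blue fluorogenic substrate 80 uM, 40 min room temperature, stopped and read Ex 365/Em 440 for AC50.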

[2] = AP1 Signaling Pathway (AID 357; active means well fitted curve in either direction with a large enough effect, not every such curve was filed as active; further: on the % scale 0 is the no-effect control and ±100 the full control effect); settings: ME-180 AP-1-bla reporter, EGF-induced, beta-lactamase ratio, 5 h; at 7.69 µM (top of the series) unless noted
In short: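 ME-180 cells with beta-lactamase reporter under AP-1 response element, stimulated with EC50 EGF; compounds tested in titration series, 5 h at 37 °C. CCF4 substrate added 2.5 h at room temperature; 460/530 nm emission ratio gave %activity and AC50.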

[3] = Stat Signaling Pathway (AID 446; active means well fitted curve in either direction with a large enough effect, not every such curve was filed as active;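 further: ME-180 cervical cancer cells given 40 pM IL-6 alongside compound; SIE-controlled beta-lactamase reporter measured as 460/530 nm FRET emission ratio; on the % scale 0 is the no-effect control and ±100 the full control effect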); settings: ME-180 SIE beta-lactamase reporter, IL-6 stimulated, 5 h; at 7.69 µM (top of the series) unless noted
In short: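 Reporter line: ME-180 cervical carcinoma, SIE-beta-lactamase. Treatment: compound with 40 pM IL-6, 5 hrs, 37 C, in low-serum OPTI-MEM with 10 mM HEPES pH 7.3. Detection: 460/530 nm fluorescence.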

[4] = target: 3',5'-cyclic-AMP phosphodiesterase 4B (Homo sapiens) (UniProt Q07343); assay: qHTS Assay for Inhibitors of PDE-IV (AID 607; active means well fitted activation curve with a large enough effect in the main read-out, with a control signal flat, not every such curve was filed as active; further: % of control where 0% means no effect); settings: HEK293 ACTOne CNG channel cells, membrane potential fluorescence; series mostly up to 22.9 µM
3',5'-cyclic-AMP phosphodiesterase 4B (Homo sapiens), sequence (Q07343 whole entry, looked up): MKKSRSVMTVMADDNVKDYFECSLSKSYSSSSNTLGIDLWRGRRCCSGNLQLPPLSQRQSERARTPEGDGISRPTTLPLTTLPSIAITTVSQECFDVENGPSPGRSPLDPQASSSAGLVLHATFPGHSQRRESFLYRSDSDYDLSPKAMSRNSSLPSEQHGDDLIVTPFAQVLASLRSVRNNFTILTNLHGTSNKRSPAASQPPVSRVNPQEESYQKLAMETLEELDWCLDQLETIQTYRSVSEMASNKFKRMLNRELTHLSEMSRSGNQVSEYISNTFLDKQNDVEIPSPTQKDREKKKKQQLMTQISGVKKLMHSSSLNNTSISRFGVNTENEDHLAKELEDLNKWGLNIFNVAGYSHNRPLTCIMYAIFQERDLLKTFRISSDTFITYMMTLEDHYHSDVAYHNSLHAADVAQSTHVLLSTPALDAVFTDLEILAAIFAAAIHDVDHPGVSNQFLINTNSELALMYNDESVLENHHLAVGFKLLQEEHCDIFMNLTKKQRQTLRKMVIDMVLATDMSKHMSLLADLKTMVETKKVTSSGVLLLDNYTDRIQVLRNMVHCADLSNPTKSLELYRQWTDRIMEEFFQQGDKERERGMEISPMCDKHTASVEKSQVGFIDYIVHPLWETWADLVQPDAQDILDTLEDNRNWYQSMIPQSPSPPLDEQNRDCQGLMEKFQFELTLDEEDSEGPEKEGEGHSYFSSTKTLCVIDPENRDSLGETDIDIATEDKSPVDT
In short: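 Cell-based read-out of cAMP via a modified cyclic nucleotide-gated channel and membrane potential dye (535/590 nm) in HEK293 cells expressing PDE4 endogenously. Compounds tested up to 22.9 uM final; 100 uM RO 20-1724 reference.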

[5] = target: ATP-dependent 6-phosphofructokinase (Trypanosoma brucei brucei) (UniProt O15648); assay: qHTS Assay to Find Inhibitors of T. brucei phosphofructokinase: hit validation (AID 492961);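 further: luminescence reports ADP formed as PFK phosphorylates fructose-6-phosphate with ATP; on the % scale 0 is the no-effect control and ±100 the full control effect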; settings: T. brucei PFK, ADP-Glo luminescence; series mostly up to 51.4 µM
ATP-dependent 6-phosphofructokinase (Trypanosoma brucei brucei), sequence (O15648 whole entry, looked up): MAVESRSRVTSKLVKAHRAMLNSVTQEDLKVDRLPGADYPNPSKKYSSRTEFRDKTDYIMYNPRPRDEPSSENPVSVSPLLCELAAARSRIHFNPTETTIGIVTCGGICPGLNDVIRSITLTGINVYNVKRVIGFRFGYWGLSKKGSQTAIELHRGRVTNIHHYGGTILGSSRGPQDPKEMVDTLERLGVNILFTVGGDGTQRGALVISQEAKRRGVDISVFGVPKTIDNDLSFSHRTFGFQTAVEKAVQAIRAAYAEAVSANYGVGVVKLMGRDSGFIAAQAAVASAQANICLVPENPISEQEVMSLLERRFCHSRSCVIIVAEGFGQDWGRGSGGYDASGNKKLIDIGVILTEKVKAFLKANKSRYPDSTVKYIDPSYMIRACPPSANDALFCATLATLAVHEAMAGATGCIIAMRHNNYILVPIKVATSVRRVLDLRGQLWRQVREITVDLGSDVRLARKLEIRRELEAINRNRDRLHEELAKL
In short: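 Compounds titrated; %activity normalized to 0x and 1x enzyme controls, curve-fitted. Readout: ADP-Glo luminescence after 45 min room-temperature reaction of 1.25 nM PFK, 0.1 mM ATP, 0.5 mM F6P, pH 8.0.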

[6] = target: Luciferin 4-monooxygenase (Photinus pyralis) (UniProt P08659); assay: Biochemical firefly luciferase enzyme assay for NPC (AID 624030);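 further: purified P. pyralis luciferase at 10 nM with luciferin and ATP substrate; 0% = DMSO and -100% = full luciferase inhibition by PTC124 control; nearly all actives have a fitted effect of over 70% in size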; settings: purified P. pyralis luciferase, luminescence, 5 min; series mostly up to 58.6 µM
Luciferin 4-monooxygenase (Photinus pyralis), sequence (P08659 whole entry, looked up): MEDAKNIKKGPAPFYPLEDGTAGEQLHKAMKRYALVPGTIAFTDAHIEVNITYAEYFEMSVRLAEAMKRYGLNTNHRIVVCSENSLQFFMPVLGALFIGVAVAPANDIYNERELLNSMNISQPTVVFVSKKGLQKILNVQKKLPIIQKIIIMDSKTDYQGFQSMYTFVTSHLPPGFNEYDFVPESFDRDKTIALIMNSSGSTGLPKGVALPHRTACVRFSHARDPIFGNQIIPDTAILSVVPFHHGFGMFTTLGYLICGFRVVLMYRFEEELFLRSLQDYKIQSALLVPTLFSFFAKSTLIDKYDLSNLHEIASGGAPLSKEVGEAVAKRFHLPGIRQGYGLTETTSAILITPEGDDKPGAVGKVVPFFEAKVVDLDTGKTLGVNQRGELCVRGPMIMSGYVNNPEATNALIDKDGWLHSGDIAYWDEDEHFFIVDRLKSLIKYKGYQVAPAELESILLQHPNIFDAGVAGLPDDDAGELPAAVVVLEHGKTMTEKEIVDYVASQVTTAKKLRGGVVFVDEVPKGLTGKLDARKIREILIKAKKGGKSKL
In short: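 Purified P. pyralis luciferase at 10 nM in 50 mM Tris Acetate (final), luminescence read within 5 minutes of enzyme addition to compounds. Activity normalised to PTC124 versus DMSO; concentration-response curves classed by r2, magnitude and activity.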

[7] = S16 Schwann cell viability assay (CellTiter-Glo assay) (AID 624031); settings: S16 rat Schwann cells viability, 24 h; series mostly up to 57.5 µM;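 further: cellular ATP luminescence as a viability measure; plate controls were DMSO-treated cells for no effect and cell-free wells for full effect; nearly all actives have a fitted effect of over 70% in size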
In short: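 CellTiter-Glo ATP luminescence counter-screen in untransfected S16 rat Schwann cells, 24h compound exposure at 37 degree Celsius after overnight seeding (500-750 cells/well); response scaled between cell-free wells and DMSO (0% activity), curves classed by r2 and magnitude.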

[8] = S16 Schwann cell PMP22 intronic element firefly luciferase assay (AID 624032); settings: S16 rat Schwann cells, PMP22 element FLuc, 24 h; series mostly up to 57.5 µM;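 further: plate controls were DMSO for no effect and PTC124 positive control mean for full effect; nearly all actives have a fitted effect of over 30% in size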
In short: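 Rat S16 Schwann cells stably carrying firefly luciferase driven by a PMP22 intronic element, in 10% FBS, treated 24 h at 37 C. ONE-Glo luminescence normalized to PTC124 control and DMSO (0%); curves classed by r2, magnitude and activity.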

[9] = S16 Schwann cell PMP22 intronic element beta-lactamase assay (AID 624044; calls by dose curve;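 further: 0% = DMSO and -100% = potassium clavulanate positive control; nearly all actives have a fitted effect of over 15% in size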); settings: S16 rat Schwann cells, PMP22 element beta-lactamase FRET, 24 h; series mostly up to 38.3 µM
In short: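 Rat S16 Schwann cells with beta-Lac driven by a PMP22 intronic element, compound-treated 24 h at 37 °C. LiveBLAzer FRET B/G read: 460 nm normalized to potassium clavulanate vs DMSO; 535 nm FRET as viability; concentration-effect curves classified.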

[10] = qHTS profiling for inhibitors of Plasmodium falciparum proliferation (AID 504749);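 further: 0% = DMSO vehicle and full inhibition = artemisinin control; nearly all actives have a fitted effect of over 60% in size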; settings: P. falciparum in erythrocytes, SYBR Green DNA, 72 h, at 28.7 µM (top of the series)
In short: (§1)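 P. falciparum-infected erythrocytes (0.3% parasitemia, 2.5% hematocrit) incubated with compound 72 h at 37 C, 5% CO2. Parasite DNA detected by SYBR Green after lysis, overnight at room temperature; normalised to 0.29 uM artemisinin and DMSO.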

3D7 = assay: as above; settings: P. falciparum in erythrocytes, SYBR Green DNA, 72 h; series mostly up to 28.7 µM
In short: as §1

7G8 = assay: as above; settings: P. falciparum in erythrocytes, SYBR Green DNA, 72 h; series mostly up to 28.7 µM
In short: as §1

AA1029 = assay: as above; settings: P. falciparum in erythrocytes, SYBR Green DNA, 72 h; series mostly up to 28.7 µM
In short: as §1

AS120 = assay: as above; settings: P. falciparum in erythrocytes, SYBR Green DNA, 72 h; series mostly up to 28.7 µM
In short: as §1

ATS189 = assay: as above; settings: P. falciparum in erythrocytes, SYBR Green DNA, 72 h; series mostly up to 28.7 µM
In short: as §1

ATS95 = assay: as above; settings: P. falciparum in erythrocytes, SYBR Green DNA, 72 h; series mostly up to 28.7 µM
In short: as §1

C2A = assay: as above; settings: P. falciparum in erythrocytes, SYBR Green DNA, 72 h; series mostly up to 28.7 µM
In short: as §1

CP185 = assay: as above; settings: P. falciparum in erythrocytes, SYBR Green DNA, 72 h; series mostly up to 28.7 µM
In short: as §1

CP191 = assay: as above; settings: P. falciparum in erythrocytes, SYBR Green DNA, 72 h; series mostly up to 28.7 µM
In short: as §1

CP192 = assay: as above; settings: P. falciparum in erythrocytes, SYBR Green DNA, 72 h; series mostly up to 28.7 µM
In short: as §1

CP194 = assay: as above; settings: P. falciparum in erythrocytes, SYBR Green DNA, 72 h; series mostly up to 28.7 µM
In short: as §1

CP201 = assay: as above; settings: P. falciparum in erythrocytes, SYBR Green DNA, 72 h; series mostly up to 28.7 µM
In short: as §1

CP203 = assay: as above; settings: P. falciparum in erythrocytes, SYBR Green DNA, 72 h; series mostly up to 28.7 µM
In short: as §1

CP211 = assay: as above; settings: P. falciparum in erythrocytes, SYBR Green DNA, 72 h; series mostly up to 28.7 µM
In short: as §1

CP215 = assay: as above; settings: P. falciparum in erythrocytes, SYBR Green DNA, 72 h; series mostly up to 28.7 µM
In short: as §1

CP217 = assay: as above; settings: P. falciparum in erythrocytes, SYBR Green DNA, 72 h; series mostly up to 28.7 µM
In short: as §1

CP237 = assay: as above; settings: P. falciparum in erythrocytes, SYBR Green DNA, 72 h; series mostly up to 28.7 µM
In short: as §1

CP238 = assay: as above; settings: P. falciparum in erythrocytes, SYBR Green DNA, 72 h; series mostly up to 28.7 µM
In short: as §1

CP247 = assay: as above; settings: P. falciparum in erythrocytes, SYBR Green DNA, 72 h; series mostly up to 28.7 µM
In short: as §1

CP250 = assay: as above; settings: P. falciparum in erythrocytes, SYBR Green DNA, 72 h; series mostly up to 28.7 µM
In short: as §1

CP252 = assay: as above; settings: P. falciparum in erythrocytes, SYBR Green DNA, 72 h; series mostly up to 28.7 µM
In short: as §1

CP256 = assay: as above; settings: P. falciparum in erythrocytes, SYBR Green DNA, 72 h; series mostly up to 28.7 µM
In short: as §1

CP260 = assay: as above; settings: P. falciparum in erythrocytes, SYBR Green DNA, 72 h; series mostly up to 28.7 µM
In short: as §1

CN1[C@@H]2CC(OC(=O)[C@@H](CO)c3ccccc3)C[C@@H]1[C@H]1O[C@H]12 (some centres undefined)
inactive: Potency [1] > 11.4 µM | activity change, negative = inhibition [2] 20.3% | activity, negative = inhibition [3] 6.14% | Potency [4] | outcome [5] | outcome [6] | Potency [7] | Potency [8] | outcome [9] | activity, negative = inhibition ([10]; parasite line A) 11.4% | activity, negative = inhibition ([10]; parasite line B) 4.71% | Potency (3D7) | Potency (7G8) | Potency (AA1029) | Potency (AS120) | Potency (ATS189) | Potency (ATS95) | Potency (C2A) | Potency (CP185) | Potency (CP191) | Potency (CP192) | Potency (CP194) | Potency (CP201) | Potency (CP203) | Potency (CP211) | Potency (CP215) | Potency (CP217) | Potency (CP237) | Potency (CP238) | Potency (CP247) | Potency (CP250) | Potency (CP252) | Potency (CP256) | Potency (CP260)
